Consider 40 compounds from PubChem BioAssay (NCATS).

Records with an inconclusive call do not appear. A call without a number means that no potency is given here. The source made the active and inactive calls. Calls come from the whole dose curve; as a rule, active = well fitted inhibition curve with a large enough effect; inconclusive = small, poorly fitted or top-dose-only effect; inactive = flat fitted curve, though single readings scatter.
Potency is the fitted concentration of half-maximal effect.

The nature of the experiment: High Content Imaging Cell-Based qHTS for Inhibitors of the mTORC1 Signaling Pathway in MEF (Tsc2-/-, p53-/-) Cells (AID 2666).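 Note: percent of cells scored positive for phospho-rpS6 Ser235/236 immunostaining by imaging.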 Conditions: series mostly up to 38.3 µM. The source says:
NIH Molecular Libraries Probe Production Centers Network [MLPCN]
NIH Chemical Genomics Center [NCGC]
Assay Submitter (PI): Blenis, John; Hoffman, Greg; Harvard University
NCGC Assay Overview: Thee mammalian target of rapamycin (mTOR) is an intracellular serine/threonine kinase Aberrant regulation of mTOR signaling plays a causative role in a number of human diseases, including cancer, benign tumors such as lymphangioleiomyomatosis (LAM) and Tuberous Sclerosis Complex (TSC), and metabolic diseases such as diabetes and obesity. This project aims to identify inhibitors of ribosomal protein S6 (rpS6) phosphorylation. The phosphorylation of rpS6 is a key event downstream of mTOR activation. The assay uses a phospho-specific antibody of phospho-rpS6 to detect inhibitors of mTOR activation. Mutations in the Tsc1 and Tsc2 genes are the underlying genetic lesions responsible for TSC, causing constitutive activation of the mTORC1 pathway and leading to profound effects on cell metabolism. Aberrant metabolism in cancer has recently received significant attention as a target to develop therapeutic agents in the treatment of cancer1. As Tsc2-/- cells have lost the ability to respond to energy and growth factor deprivation, these cells are unable to properly down regulate cellular biosynthetic processes in response to metabolic stress, and are thus extremely sensitive to glucose deprivation-induced death.2 A central goal of this project is to explore the unique cell survival and metabolic properties of cells with Tsc1 or Tsc2 by screening for compounds that selectively target the Tsc2-/- MEFs by screening both Tsc2-/- and WT MEF cell lines. We hope to better understand these aspects of TSC physiology in order to exploit them for therapeutic benefit.
NCGC IN Cell Assay Protocol:
For quantitative high throughput analysis of mTORC1 signaling, we developed a cell-based assay for immuno-fluorescence based detection of rpS6 phosphorylation on the Acumen Explorer that will be used a platform for the primary small molecule screen. Mouse embryonic fibroblasts (MEFs) are cultured in 1536-well plates using DMEM + 10% FBS. Twenty-four hrs after plating, test compounds (solubilized in DMSO) are delivered and incubated with the cells for 24 hrs at 37 degree Celsius. Following the incubation, media with compound is aspirated and the cells are fixed in 4% paraformaldehyde (PFA) containing PBS + 0.2% TX-100. Next, PFA is aspirated, cells are washed two times with PBS plus 0.2% TX-100 and the cells are blocked for 1 hr at room temperature (blocking buffer: LiCOR Blocking Buffer plus 0.2% TX-100). This is followed by aspiration and staining with Alexa-488 conjugated-phospho-rpS6 Ser235/236 antibody for 2 hours at room temperature (Cell Signaling Technology # 4803, 1:50 dilution in blocking buffer). Cells are washed two times with PBS plus 0.2% TX-100, and stained with 10 uM propidium iodide (PI) for 20-25 minutes for cell number measurement (1:500 dilution of Hoescht staining is also added for IN Cell imaging). Active wells which are selected (based on Acumen results) are imaged on the IN Cell 1000 (GE Healthcare) using the D360/40X and HQ480/40X excitation filters for the Hoechst and Alexa-488 cytoplasmic stains, respectively. The fluorescence emission filters used were HQ460/40M and HQ535/50M for the Hoechst and Alexa-488 cytoplasmic stains, respectively. The normalized phospho-S6 staining is calculated as the ratio of […] for the single concentration rapamycin control ([…] nM) and DMSO columns. […] Inhibition of the pathway is defined based on the normalized phospho-S6 intensity in rapamycin treated cells. Each treatment is reported as the % positive cells in the well, where thresholds are defined by selecting wells with the highest and lowest signal and differentiating between the % non-active and % active populations. […]
As to `CN(C)CC/C=C1\c2ccccc2COc2ccccc21`, the Potency entry was “inactive”.
With `CCn1nc(C(=O)O)c(=O)c2cc3c(cc21)OCO3`, the Potency result is “inactive”.
As to `c1cc(CN2CCCCC2)cc(OCCCNc2nc3ccccc3s2)c1`, the Potency result is “inactive”.
The entry for `CC(=O)Nc1nnc(S(N)(=O)=O)s1` is “inactive”.
With `CC1=NS(=O)(=O)c2cc(Cl)ccc2N1`, the Potency entry was “inactive”.
As for `CCN(CC)CCOCCOC(=O)C1(c2ccccc2)CCCC1`, the entry is “inactive”; as for `NC(=O)N1c2ccccc2C=Cc2ccccc21`, “inactive”; as for `CC(C)(Oc1ccc(CCNC(=O)c2ccc(Cl)cc2)cc1)C(=O)O`, “inactive”.
In the case of `CCCCCCCC/C=C\CCCCCCCC(=O)NCc1ccc(O)c(OC)c1`, the Potency result was “inactive”.
Turning to `CCC(=O)c1ccc2c(c1)N(CCCN(C)C)c1ccccc1S2`, the Potency result is “inactive”.
With `Cc1scc2c1N(C(=O)CN1CCN(C)CC1)c1ccccc1NC2=O`, the Potency result was “inactive”.
As for `CC1=C(C)C(=O)C(CCCCC#CCCCC#CCO)=C(C)C1=O`, the Potency result is “inactive”.
Regarding `C[C@]12CCC(=O)C=C1CC[C@@H]1[C@@H]2C(=O)C[C@@]2(C)[C@H]1CC[C@]2(O)C(=O)CO`, the Potency entry is “inactive”.
As for `C[N+](C)(C)CCOC(=O)CCC(=O)OCC[N+](C)(C)C`, the entry is “inactive”.
With `CC(C)NCC(O)c1cc(O)cc(O)c1` (stereo not given), the Potency result was “inactive”.
Regarding `C[C@]12CCC(=O)C=C1CC[C@@H]1[C@@H]2CC[C@@]2(C)[C@H]1CC[C@]2(O)C(=O)CO`, the Potency entry is “inactive”.
On to `C[C@H](CS)C(=O)N1CCC[C@H]1C(=O)O`, for which the Potency result was “inactive”.
As for `CCN(Cc1ccncc1)C(=O)C(CO)c1ccccc1` (stereo not given), the Potency result was “inactive”.
As to `c1ccc2c(c1)CCCC2C1=NCCN1` (stereo not given), the Potency entry is “inactive”.
With `CCOC(=O)c1cnc2c(cnn2CC)c1NN=C(C)C`, the Potency entry is “inactive”.
Regarding `Cc1ccc(/C(=C\CN2CCCC2)c2ccccn2)cc1`, the Potency entry is “inactive”.
For `O=C(O)CCCCCCCC(=O)O`, the Potency entry was “inactive”.
As for `Cc1nc2c([nH]1)c(=O)n(C)c(=O)n2Cc1ccco1`, the entry is “inactive”.
For the compound `CCOC(=O)C1=C(C)NC(C)=C(C(=O)OC)C1c1cccc(Cl)c1Cl` (stereo not given), the Potency result is “inactive”.
As for `CNCCC(Oc1ccccc1OC)c1ccccc1` (stereo not given), the entry is “inactive”; as for `Brc1c(NC2=NCCN2)ccc2nccnc12`, “inactive”; as for `N[C@@H](COP(=O)(O)O)C(=O)O`, “inactive”.
In the case of `NC1=NCC2c3ccccc3Cc3ccccc3N12` (stereo not given), the Potency entry is “inactive”.
For the compound `CN(C(=O)CCCOc1ccc2[nH]c(=O)ccc2c1)C1CCCCC1`, the Potency entry was “inactive”.
For `C=CCc1ccccc1OCC(O)CNC(C)C` (stereo not given), the Potency result is “inactive”.
For `CSc1ccc(C(=O)c2[nH]c(=O)[nH]c2C)cc1`, the Potency result was “inactive”.
The figure for `CC(=O)[C@]1(O)Cc2c(O)c3c(c(O)c2[C@@H](O[C@H]2C[C@H](N)[C@H](O)[C@H](C)O2)C1)C(=O)c1ccccc1C3=O` is 2.33 µM (active); for `CC(=O)OC(C)C[N+](C)(C)C` (stereo not given) it is “inactive”; for `Cc1nc2ccccn2c(=O)c1CCN1CCC(C(=O)c2ccc(F)cc2)CC1` it is “inactive”.
In the case of `CC(C)NNC(=O)c1ccncc1`, the Potency entry was “inactive”.
Turning to `COc1cc2c(cc1OC)-c1cc(=Nc3c(C)cc(C)cc3C)n(C)c(=O)n1CC2`, the Potency entry was “inactive”.
As for `NC/C=C/C(=O)O`, the Potency result is “inactive”.
With `NC(N)=N/N=C/c1c(Cl)cccc1Cl`, the Potency result is “inactive”.
As for `CN(C)C(=O)Oc1cccc([N+](C)(C)C)c1`, the entry is “inactive”; as for `COCCCC/C(=N\OCCN)c1ccc(C(F)(F)F)cc1`, “inactive”.
